Holding throughout (test): NCI-60 one-dose screen, 48 h (100 = growth as untreated, 0 = no growth, -100 = all killed)
One experiment deals with MOLT-4 leukemia. To be noted: 10 µM.
The subject of another experiment is OVCAR-8 ovarian. The following applies: 10 µM.
Another experiment relates to OVCAR-5 ovarian. The following applies: 10 µM.
In the next experiment the test system is OVCAR-4 ovarian. The following applies: 10 µM.
A further experiment deals with SK-OV-3 ovarian. To be noted: 10 µM.
A further experiment deals with IGROV1 ovarian. To be noted: 10 µM.
Another experiment deals with OVCAR-3 ovarian. The following applies: 10 µM.
Another experiment has as its system HS 578T breast. To be noted: 10 µM.
Another experiment relates to NCI/ADR-RES ovarian. To be noted: 10 µM.
A further experiment concerns T-47D breast. The following applies: 10 µM.
Another experiment has as its system BT-549 breast. To be noted: 10 µM.
The next experiment concerns MDA-MB-435 melanoma. To be noted: 10 µM.
In the next experiment the test system is SW-620 colon. The following applies: 10 µM.
For the next experiment, the system named is MCF7 breast. The following applies: 10 µM unless noted.
A further experiment deals with HCT-116 colon. To be noted: 10 µM.
The subject of the next experiment is HCC-2998 colon. To be noted: 10 µM.
Another experiment concerns KM12 colon. The following applies: 10 µM.

This is an account of results in PubChem BioAssay (NCI).

Values joined by “and” are separate entries in the source; they are usually repeats but may differ in a detail not shown here. Equal entries are not always repeated. About 83,000 compounds went through this panel and 20% of them were active in at least one assay; those are over-represented in the sample as a whole.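 The endpoint reported here, percent growth, reads 100 for growth as untreated, 0 for no net growth and -100 for all cells dead.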 Active and inactive are the calls of the source. Rule for the calls: active = growth percent below 10; inactive = the rest.

For `C[C@@H]1C[C@@H]([C@H](O)CC2CC(=O)NC(=O)C2)C(=O)[C@@H](C)C1`, the growth is 3.71% (active) with MOLT-4 leukemia; 3.4% (active) in the experiment with OVCAR-8 ovarian; 8.45% (active) in the experiment with OVCAR-5 ovarian; 12.8% (inactive) in the experiment with OVCAR-4 ovarian; 10.9% (inactive) in the experiment on SK-OV-3 ovarian; 11.3% (inactive) in the experiment on IGROV1 ovarian. The growth was 4.14% (active) with OVCAR-3 ovarian; 7.45% (active) with HS 578T breast; 0.354% (active) with NCI/ADR-RES ovarian; 1.15% (active) in the experiment on T-47D breast; 3.02% (active) in the experiment with BT-549 breast; 9.77% (active) in the experiment with MDA-MB-435 melanoma. For the same compound, the growth was 8.04% (active) in the experiment with SW-620 colon; 9.88% (active) with MCF7 breast; 0.0527% (active) in the experiment on HCT-116 colon; 2.14% (active) in the experiment on HCC-2998 colon; 5.65% (active) with KM12 colon.
Consider `O=[N+]([O-])c1ccc(N(CCO)CCO)c2c1no[n+]2[O-]`, for which the growth was -24.4% (active) in the experiment with MOLT-4 leukemia; 2.5% (active) with OVCAR-8 ovarian; 18.5% (inactive) in the experiment on OVCAR-5 ovarian; -25.8% (active) in the experiment with OVCAR-4 ovarian; -35.8% (active) in the experiment with SK-OV-3 ovarian; -65.9% (active) in the experiment with OVCAR-3 ovarian. The growth is -30.8% (active) in the experiment on HS 578T breast; 18.3% (inactive) with NCI/ADR-RES ovarian; -14.9% (active) with T-47D breast; -61.3% (active) with BT-549 breast; 2.88% (active) with MDA-MB-435 melanoma; 0.768% (active) with SW-620 colon. Further, the growth in the experiment with HCT-116 colon was -68.3% (active); in the experiment with HCC-2998 colon, -46.9% (active); with KM12 colon it was -40.1% (active).
As for `COc1cc([C@@H]2c3cc4c(c(O)c3C[C@H]3COC(=O)[C@@H]32)OCO4)cc(OC)c1OC`, the growth in the experiment on MOLT-4 leukemia was -30.2% (active); in the experiment with OVCAR-8 ovarian it was 16.4% (inactive); with OVCAR-5 ovarian it was 32.8% (inactive); in the experiment on OVCAR-4 ovarian, 49.9% (inactive); in the experiment on SK-OV-3 ovarian, -0.464% (active); in the experiment on IGROV1 ovarian it was -32.1% (active). Moreover, the growth with OVCAR-3 ovarian was -48.9% (active); in the experiment with HS 578T breast, -10.6% (active); in the experiment with NCI/ADR-RES ovarian, -28.9% (active); in the experiment on T-47D breast it was 60.8% (inactive); in the experiment with BT-549 breast it was -12.9% (active); in the experiment on MDA-MB-435 melanoma, -19.6% (active). Moreover, the growth is 15.9% (inactive) in the experiment on SW-620 colon, -38.4% (active) with HCT-116 colon, -54.8% (active) in the experiment with HCC-2998 colon and 0.358% (active) with KM12 colon.
Turning to `CC(=O)Nc1c2sscc-2n(C)c1=O`, the growth with MOLT-4 leukemia is -58% (active); in the experiment on OVCAR-5 ovarian, -60.4% (active); with OVCAR-4 ovarian, -96.4% (active); in the experiment with SK-OV-3 ovarian it was -100% (active); in the experiment on IGROV1 ovarian, -88.4% (active); in the experiment with OVCAR-3 ovarian, -100% (active). In addition, the growth with HS 578T breast was -57% (active); in the experiment on NCI/ADR-RES ovarian, -94.8% (active); with T-47D breast it was -87.4% (active); in the experiment on BT-549 breast, -96.4% (active); in the experiment on MDA-MB-435 melanoma, -93.7% (active); in the experiment with SW-620 colon, -99% (active). The growth with MCF7 breast is -60.9% (active); with HCT-116 colon, -100% (active); with HCC-2998 colon it was -100% (active); with KM12 colon it was -100% (active).
`COc1cc2c(c(OC)c1OC)-c1ccc(O)c(=O)cc1[C@@H](NC(C)=O)CC2`: the growth with MOLT-4 leukemia was 46.6% (inactive); in the experiment with OVCAR-8 ovarian it was 36.7% (inactive); in the experiment with OVCAR-5 ovarian, 70.1% (inactive); with OVCAR-4 ovarian, 46.5% (inactive); with SK-OV-3 ovarian, 66.9% (inactive); in the experiment with IGROV1 ovarian, 51.9% (inactive). Besides, the growth in the experiment on OVCAR-3 ovarian is 3.49% (active); in the experiment with NCI/ADR-RES ovarian, 74.3% (inactive); with T-47D breast, 18.4% (inactive); in the experiment on MDA-MB-435 melanoma it was 45.6% (inactive); in the experiment with SW-620 colon, 50.2% (inactive); in the experiment on HCT-116 colon it was 26.1% (inactive). Moreover, the figures for the growth with HCC-2998 colon and with KM12 colon were 66.9% (inactive) and 57.4% (inactive), respectively.
For `COc1cc(/C=C\[N+](=O)[O-])ccc1O`, the growth is 27% (inactive) and 79.2% (inactive) with MOLT-4 leukemia; 65.9% (inactive) and 93.9% (inactive) in the experiment with OVCAR-8 ovarian; 93.6% (inactive) and 105% (inactive) in the experiment with OVCAR-5 ovarian; 92.6% (inactive) and 113% (inactive) in the experiment with OVCAR-4 ovarian; 101% (inactive) and 97% (inactive) in the experiment with SK-OV-3 ovarian; 80.8% (inactive) and 75.4% (inactive) with IGROV1 ovarian. The growth in the experiment with OVCAR-3 ovarian is 62.4% (inactive) and 71.5% (inactive); with HS 578T breast, 106% (inactive) and 94.5% (inactive); with NCI/ADR-RES ovarian it was 83.4% (inactive) and 98.4% (inactive); with T-47D breast, 32.5% (inactive) and 71.1% (inactive); in the experiment with MDA-MB-435 melanoma it was 78.5% (inactive) and 51.3% (inactive); in the experiment with SW-620 colon it was 7.29% (active) and 67.5% (inactive). Further, the growth in the experiment with HCT-116 colon is 59.3% (inactive) and 32.9% (inactive); in the experiment with HCC-2998 colon, 100% (inactive) and 83.1% (inactive); in the experiment with KM12 colon, 80.2% (inactive) and 77.4% (inactive).
For `COC(C(=O)C(O)C(C)O)C1Cc2cc3cc(OC4CC(OC(C)=O)C(OC5CC(O)C(OC)C(C)O5)C(C)O4)cc(O)c3c(O)c2C(=O)C1OC1CC(OC2CC(OC3CC(C)(O)C(OC(=O)C(C)C)C(C)O3)C(O)C(C)O2)C(O)C(C)O1` (centres undefined), the growth was -25.4% (active) in the experiment on MOLT-4 leukemia; -43.5% (active) with OVCAR-5 ovarian; -0.721% (active) in the experiment on OVCAR-4 ovarian; 9.37% (active) with SK-OV-3 ovarian; -39.4% (active) with IGROV1 ovarian; -4.25% (active) with OVCAR-3 ovarian. In addition, the growth in the experiment with NCI/ADR-RES ovarian was 47.4% (inactive); with T-47D breast, -24.1% (active); with BT-549 breast it was -74.8% (active); in the experiment on MDA-MB-435 melanoma, -89.4% (active); in the experiment on SW-620 colon it was -12% (active); in the experiment on HCT-116 colon, -40.2% (active). Further, the growth in the experiment on HCC-2998 colon is -94.4% (active); with KM12 colon it was -10.4% (active).
For the compound `O=C(CCl)Nc1ccc(Cl)cc1`, the growth in the experiment on MOLT-4 leukemia was 32.8% (inactive); in the experiment on OVCAR-8 ovarian, 53.3% (inactive); in the experiment on OVCAR-5 ovarian, 53.5% (inactive); with OVCAR-4 ovarian, 17.6% (inactive); in the experiment with SK-OV-3 ovarian, 85.8% (inactive); in the experiment with IGROV1 ovarian it was -4.08% (active). For the same compound, the growth is 0.0428% (active) with OVCAR-3 ovarian; 68.3% (inactive) in the experiment on NCI/ADR-RES ovarian; 56% (inactive) in the experiment with T-47D breast; 48.5% (inactive) in the experiment with MDA-MB-435 melanoma; 39.7% (inactive) in the experiment with SW-620 colon; 16.9% (inactive) in the experiment with MCF7 breast. Moreover, the growth with HCT-116 colon is 18.9% (inactive); in the experiment with HCC-2998 colon, 98.3% (inactive); in the experiment with KM12 colon it was 67.8% (inactive).
For `Cc1cc([N+](=O)[O-])c2ccccc2[n+]1[O-]`, the growth in the experiment on MOLT-4 leukemia is -24.5% (active); with OVCAR-8 ovarian, 9.55% (active) and -40.6% (active); in the experiment on OVCAR-5 ovarian it was 20.9% (inactive) and 13.3% (inactive); in the experiment with OVCAR-4 ovarian, 84.1% (inactive) and 58.4% (inactive); in the experiment on SK-OV-3 ovarian it was 7.72% (active) and 21.4% (inactive); in the experiment on IGROV1 ovarian, 46.8% (inactive) and 5.5% (active). Also, the growth in the experiment on OVCAR-3 ovarian was -32.2% (active) and -41% (active); with HS 578T breast, 8.5% (active) and -14.4% (active); in the experiment with NCI/ADR-RES ovarian, 7.18% (active) and 0.529% (active); in the experiment with T-47D breast, -6.69% (active) and -8.77% (active); with BT-549 breast it was -36.6% (active) and -19.4% (active); in the experiment with MDA-MB-435 melanoma it was -53.1% (active) and -81.3% (active). For the same compound, the growth was -10.5% (active) and -30% (active) in the experiment on SW-620 colon; -11.2% (active) and 4.36% (active) in the experiment with MCF7 breast; -26.4% (active) and 0.608% (active) in the experiment with HCT-116 colon; -67.8% (active) and -90.8% (active) with HCC-2998 colon; -40.8% (active) and -59.2% (active) with KM12 colon.
